According to PubChem BioAssay (NCI):
Compounds without any hit were thinned out: in the full panel of roughly 79,000, 15% have a hit. Calls of active or inactive are those of the source. Cut-off read from the data, not from the text of the source: active = growth inhibition above about 70%; inactive = the rest.

Assay: NCI Yeast Anticancer Drug Screen. Data for the cln2 rad14 strain (AID 165);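 note: 0% = growth equal to vehicle treated cultures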
Conditions: S. cerevisiae cln2 rad14 strain, at 50.0 µM, active compounds read high
How it was run: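 Yeast strain cln2 rad14, bearing defects in cell cycle control and DNA repair, serves as the test system; values reflect growth inhibition compared with vehicle.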
In the case of `CCOC(=O)c1ccc(-n2cnc(-c3ccc([N+](=O)[O-])cc3)c2)cc1`, the growth inhibition is reported as -7.15% (inactive).
For `CCCCCC#CC(=O)OCC`, the growth inhibition was 10.1% (inactive).
For `CCN(CC)Cc1cc(NC(C)=O)ccc1O`, the growth inhibition was 11.1% (inactive).
In the case of `Cc1ccc(N=C(C(=O)c2ccccc2)C(Nc2ccc(C)cc2)C(=O)c2ccccc2)cc1` (stereo not given), the growth inhibition is reported as 20.8% (inactive).
For `CCCCCCCCCCCCCCCSc1ccc2ccccc2c1`, the growth inhibition was -25.2% (inactive).
With `CCOC(=O)c1c[nH]n(Cc2ccccc2)c1=O` the growth inhibition was -23.2% (inactive).
For `O=C(c1cccc(F)c1)c1ccccc1Cc1ccccc1`, the growth inhibition was 19.4% (inactive).
With `Cc1cc(N(CCC#N)CCC#N)ccc1/C=C1\N=C(c2cc([N+](=O)[O-])ccc2Cl)N(c2cccc(Cl)c2)C1=O` the growth inhibition was -7.6% (inactive).
For `CCOC(=O)C1=C(C)NC(=O)NC1c1ccc(N(C)C)cc1` (stereo not given), the growth inhibition was 21.6% (inactive).
For `CCN(c1ccccc1)S(=O)(=O)c1cc(N)ccc1C`, the growth inhibition was -2.8% (inactive).
In the case of `CCOC(=O)CCCCCCCCCC[N+](CC)(CC)CC(=O)c1ccc(NC(C)=O)cc1`, the growth inhibition is reported as 12.3% (inactive).
For `CCC(=S)Nc1ccc(Cl)cc1`, the growth inhibition was -21.2% (inactive).
With `c1ccc2nc3ccccc3cc2c1` the growth inhibition was 27.8% (inactive).
For `CCOC(=O)/C(C)=C/CC1=C(O)c2ccccc2C(=O)C1=O`, the growth inhibition was 16.2% (inactive).
With `Cc1cc2nnn(C3CCCCO3)c2cc1C` (stereo not given) the growth inhibition was -15.8% (inactive).
In the case of `O=C1OCC=C1COC1OC(CO)C(O)C(O)C1O` (stereo not given), the growth inhibition is reported as 5.05% (inactive).
For `COC1=CC(=O)C(C)=CC1=O`, the growth inhibition was 7.35% (inactive).
In the case of `CC1CCC2(OC1)OC1CC3C4CCC5CC(O)CCC5(C)C4CC(=O)OC3(C)C1C2C` (stereo not given), the growth inhibition is reported as -7.35% (inactive).
In the case of `O=C(NNC(=O)OCc1ccccc1)OCc1ccccc1`, the growth inhibition is reported as -34.2% (inactive).
In the case of `CC1=Nc2nc3ccccc3n2C(C)(C)C1`, the growth inhibition is reported as -3.95% (inactive).
With `Nc1ncc2c(n1)-c1ccccc1OC2NC1CC1` (stereo not given) the growth inhibition was -5.55% (inactive).
For `O=C(CC(=O)n1nc(-c2ccccc2)c(N=Nc2ccc([N+](=O)[O-])cc2)c1-c1ccccc1)Nc1ccc(Cl)cc1`, the growth inhibition was 17.4% (inactive).
With `O=C1C(=O)N(C23CC4CC(CC(C4)C2)C3)C(=S)N1c1ccccc1` the growth inhibition was -26% (inactive).
In the case of `CC1OCC2CC3(O1)OC3C(COCC1OC3COC(C)OC4(C3)OC14)O2` (stereo not given), the growth inhibition is reported as -44.5% (inactive).
For `c1ccc(COc2ccc3c(c2)CN(Cc2ccccc2)CO3)cc1`, the growth inhibition was -18.6% (inactive).
In the case of `CNCCCCCCNc1cc(OC)cc2cccnc12`, the growth inhibition is reported as 7.05% (inactive).
With `Cc1ccc(S(=O)(=O)N/N=C/C(C)(c2ccccc2)c2ccccc2)cc1` the growth inhibition was 40.2% (inactive).
In the case of `O=C(NN1C(=O)C(Cl)C1c1cccc(Cl)c1)c1ccccc1O` (stereo not given), the growth inhibition is reported as -26.6% (inactive).
With `CCOC(=O)C1=C(O)C(=O)c2ccoc2C1=O` the growth inhibition was -7.15% (inactive).
In the case of `CC(CO)(CO)Nc1ncnc2ccccc12`, the growth inhibition is reported as -26.4% (inactive).
For `BrC1CCC(Br)CC1` (stereo not given), the growth inhibition was -12.9% (inactive).
For `Cc1nc2ccccc2o1`, the growth inhibition was 14.9% (inactive).
In the case of `Cc1cc(-c2ccccc2)[nH]c1-c1nccc2ccccc12`, the growth inhibition is reported as 24% (inactive).
For `CN1c2ccccc2Sc2cc(/C=C3/SC(=S)NC3=O)ccc21`, the growth inhibition was -19.8% (inactive).
In the case of `Cc1nc2ccc(S(=O)(=O)Nc3ccccc3Cl)cc2c(=O)n1NC(=O)CNc1ccccc1Cl`, the growth inhibition is reported as 6.95% (inactive).
For `C[C@]12CCC[C@H](O)[C@H]1O2`, the growth inhibition was 0.55% (inactive).
In the case of `Cc1ccc(C)o1`, the growth inhibition is reported as -12.2% (inactive).
For `CN(C)N=Nc1ccccc1`, the growth inhibition was 15.4% (inactive).
With `CC1(Br)CP(=O)(c2ccccc2)CC1Br` (stereo not given) the growth inhibition was -24.4% (inactive).
For `C=C(c1ccc(OC)cc1)c1cc(C(C)(C)C)c(O)c(C(C)(C)C)c1`, the growth inhibition was 51.8% (inactive).
